This passage reports Potency results from PubChem BioAssay AID1347416 (National Center for Advancing Translational Sciences (NCATS), 2020).

In all, about 4,100 compounds went through this assay and about 1,600 (39%) were called active. Not shown: some 25% with an inconclusive outcome. The call rests on the fitted dose curve; in most records, active means well fitted inhibition curve with a large enough effect; inconclusive means small, poorly fitted or top-dose-only effect; inactive means no such curve, though single readings can be large or run the other way. Some of the results follow. Where a call stands in place of a potency, no number is given.
Potency means the concentration at half of the fitted maximal effect.

A short description of this assay: qHTS Validation assay for Inhibitors of Plasmodium falciparum Dd2 growth in vitro. Further: nearly all actives have a fitted effect of over 70% in size. As to conditions: P. falciparum Dd2 in RBCs, SYBR Green growth, 72 h; series mostly up to 28.7 µM. In outline:
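P. falciparum Dd2-infected red blood cells (2.5% hematocrit, 0.3% parasitemia) grown 72 h at 37 °C under 5% O2 with compounds in a titration, 29 uM to 0.5 nM final. Growth read as SYBR Green-1 fluorescence after ~16 h lysis; artesunate 300 nM as positive control.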
Background: qHTS replaces the single test concentration by a dilution series.
Consider `COc1cc2c(C(=O)N3CCN(c4cc(Cl)ccc4C)CC3)cn(CC(C)C)c(=O)c2cc1OC`, for which the Potency was 15 µM (active). For `O=c1c(-c2ccccc2)n[nH]c2ccccc12` the value was “inactive”; for `O=C(N/N=C(\c1ccccc1)c1cccnc1)c1cccc(F)c1`, 4.22 µM (active); for `Cc1ccoc1C(=O)Nc1ccc(CC(=O)O)cc1`, “inactive”. As for `COc1ccc2cc1Nc1ccc(cc1)C[C@H](NCc1ccc(C)o1)C(=O)N(C)[C@H](C(=O)NCCC(C)C)C2`, the figure is 5.96 µM (active). With `Cc1cccnc1NC(=O)COc1ccc2oc3c(c2c1)CCCC3`, the Potency entry was “inactive”. For `O=C(NCc1ccccc1)N1CCC2(CC1)CC(N(C(=O)c1ccccc1)C1CC1)CCO2` (stereo unspecified) the value was “inactive”; for `COc1cc(Cl)c(C)cc1NC(C)C(=O)Nc1cc(C(F)(F)F)ccc1N1CCOCC1` (stereo unspecified), 0.422 µM (active); for `CCc1c(C)[nH]c2ccccc2c1=O`, 10.6 µM (active). For `CCC(=NC(CC)CO)C1=C(O)CC(C)(C)CC1=O` (stereo unspecified) the value was “inactive”; for `COc1ccccc1C(=O)NCCn1ccn2nc(-c3cc(C)ccc3C)cc2c1=O`, “inactive”; for `CCOC(=O)C1(Cc2ccc(Cl)cc2)CCN(Cc2ccc(OC)cc2O)CC1`, 0.188 µM (active). As for `Cc1nn2c(c1-c1ccccc1C(C)C)N(CCC(C)C)CCC2`, the figure is 2.17 µM (active); as for `COc1ccccc1CC(=O)NCCn1ccn2nc(-c3ccc(C)c(C)c3)cc2c1=O`, “inactive”; as for `CCN(CC)c1ccc(C(=O)NCc2nnc3c(-c4nc(C(C)C)no4)cccn23)cc1`, “inactive”. Consider `COC(=O)C1C2C=CC3(CN(Cc4cccs4)C(=O)C13)O2` (stereo unspecified), for which the Potency entry is “inactive”. As for `CCOC(=O)C1CCN(C(=O)c2cc(C(C)(C)C)nn2Cc2ccccc2)CC1`, the figure is 4.73 µM (active); as for `COc1ccc(CCNC(=O)c2cc(C(=O)c3cc(Cl)ccc3O)cn(CCc3ccc(OC)cc3)c2=O)cc1`, 3.76 µM (active).

`COc1ccccc1Cn1cc(C(=O)c2ccc(C)cc2)c(=O)c2cc(C)ccc21`: the Potency result was “inactive”.

For the compound `O=C(Cc1ccccc1)N1CCCC2(CC(c3cccc(C(F)(F)F)c3)=NO2)C1` (stereo unspecified), the Potency result was “inactive”. As for `COc1cnc(-c2ccccn2)nc1N(C)c1ccccc1`, the figure is 5.96 µM (active); as for `COc1ccc(-c2noc([C@@H]3C[C@H](NS(=O)(=O)c4ccc(OC)cc4)CN3C)n2)cc1`, “inactive”. Regarding `Oc1ccc(CNc2ccc(C(F)(F)F)cc2Cl)c2cccnc12`, the Potency was 10.6 µM (active). `CN1CC2(CCCN(CC3CC3)C2)c2cc(C(=O)NCCOc3ccccc3)ccc21` (stereo unspecified): the Potency was 17.2 µM (active).

Turning to `COc1ccc(CCNc2nc3cc(OC)c(OC)cc3c3nc(-c4ccccc4)nn23)cc1OC`, the Potency was 2.37 µM (active). As for `Cc1nc(NCc2ccccc2)[nH]c(=O)c1CCC(C)C`, the entry is “inactive”; as for `CCOc1ccccc1NC(=O)c1c(NC(=O)COc2ccccc2)sc2c1CCCCC2`, “inactive”; as for `COc1ccc(CN2CCC3(CC2)CC(O)CCO3)c(OC)c1` (stereo unspecified), “inactive”.

Consider `COc1cccc(N2C(=O)C(CC(=O)Nc3ccccc3)N(CCc3sccc3C)C2=O)c1` (stereo unspecified), for which the Potency entry was “inactive”. As for `Cc1cn2nc(C(=O)Nc3ccc(N(C)C)cc3)cc2c(N(C)Cc2ccccc2)n1`, the figure is 15 µM (active). For `COc1ccc(-n2nc(C)c([C@@H]3C=C[C@@H](NCc4ccc(F)cc4)C3)c2C)cc1`, the Potency was 1.37 µM (active).

On to `CCOc1ccc(-n2nc3cc(C)c(NC(=O)c4cc(OCC)c(OCC)c(OCC)c4)cc3n2)cc1`, for which the Potency result was “inactive”.

As for `O=C(Nc1nc(-c2ccccn2)cs1)c1cccc(S(=O)(=O)N2CCOCC2)c1`, the Potency is 5.96 µM (active).

With `Cc1noc(C)c1S(=O)(=O)N1CCc2nc3cc(-c4ccccc4)[nH]n3c(=O)c2C1`, the Potency result was “inactive”. For `NC(=O)C1CCN(CC(=O)Nc2cccc(C(=O)Nc3cccc(C(F)(F)F)c3)c2)CC1` the value was 6.68 µM (active).

In the case of `O=C(Nc1ccc2c(N3CCOCC3)ncnc2c1)c1cccc(Br)c1`, the Potency was 4.22 µM (active). Take `CCc1cccc(NC(=O)N2CCCC(c3noc(COc4ccccc4F)n3)C2)c1` (stereo unspecified): the Potency entry is “inactive”. For `COc1cc(NC(=O)CSc2nc3nc(C)c(Cc4ccc(C)cc4)c(C)n3n2)cc(OC)c1` the value was “inactive”; for `CCOC(=O)c1ccc(Nc2nc3nonc3nc2Nc2cccc(C)c2C)cc1`, 8.41 µM (active); for `Cc1ccc(CN2CCOC[C@H]2c2ncc(C(C)(C)C)[nH]2)cc1`, 13.7 µM (active). As for `O=C1NCCCCCCN(C(=O)C2CCCC2)[C@H]2CCCC[C@@H]12`, the entry is “inactive”; as for `CCNc1nc(NC(C)CC)nc(ON=C(C)C)n1` (stereo unspecified), 8.41 µM (active). For `CCOc1ccccc1NC(=O)N1CCC([C@@H]2[C@H](OC)C(=O)N2C(C)C)CC1` the value was “inactive”. With `CNC(=O)[C@@H](c1ccc(Cl)cc1)N1CCC[C@H]1C(=O)N1CC[C@@H](O)C1`, the Potency result is “inactive”. As for `CC1(c2ccccc2)N(Cc2ccccc2)C(=O)OC12CCN(Cc1cccnc1)CC2` (stereo unspecified), the figure is 15.3 µM (active); as for `CCCOC(=O)c1ccc(-c2c(C)noc2-c2ccc(OC)cc2O)o1`, 1.88 µM (active).

Consider `CN(CC1(C)CCOCC1)C(=O)c1ccoc1`, for which the Potency result was “inactive”. For `O=C(CSc1nccn1-c1cccc(Cl)c1)NO` the value was “inactive”; for `O=S(=O)(c1ccc(F)cc1)N1CCN(C(=S)NCCc2ccccc2)CC1`, 5.96 µM (active); for `O=C(Nc1ccc(Cl)cc1)Nc1nc(-c2ccccc2O)cs1`, 6.68 µM (active). For `CN(C1CCc2nn(CC3CC3)c(=O)n2CC1)S(=O)(=O)c1cccs1` (stereo unspecified) the value was “inactive”; for `O=C(c1cc2cc(Br)ccc2[nH]1)N1CCc2ccccc21`, “inactive”.

As to `O=C(CN1C2=NCCCN2c2ccccc21)c1ccc(Cl)cc1Cl`, the Potency was 6.68 µM (active).

As for `O=C(Nc1cccc2ccccc12)O[C@@H]1CO[C@H]2[C@@H]1OC[C@@H]2n1nnnc1-c1ccc(-c2ccccc2)cc1`, the Potency entry is “inactive”. As for `C=C(C)COc1ccc(-c2n[nH]c(C)c2-c2ccccc2)c(O)c1`, the figure is 4.73 µM (active); as for `Oc1cccc(C(Nc2nccs2)c2ccc3cccnc3c2O)c1` (stereo unspecified), 7.5 µM (active); as for `COC(=O)C1=C(C)Nc2nnnn2C1c1ccccc1Cl` (stereo unspecified), “inactive”. As for `CN(C)CC(CCC(CN(C)C)C(O)(c1ccccc1)c1ccccc1)C(O)(c1ccccc1)c1ccccc1` (stereo unspecified), the Potency was 2.11 µM (active). As for `CC(=O)Nc1ccc2nnc(-c3ccc(C(=O)N4CCCCCC4)cc3)n2c1`, the figure is 8.41 µM (active); as for `CCOC(=O)c1ccc2c(c1)N(C(CC)C(=O)Nc1ccccc1OC)C(=O)c1ccccc1S2` (stereo unspecified), 9.44 µM (active); as for `CC1(c2ccccc2)N(Cc2cccnc2)C(=O)OC12CCN(Cc1ccccc1)CC2` (stereo unspecified), 17.2 µM (active). As for `O=C(NCc1nc(-c2ncccn2)no1)c1csc(-c2cccs2)n1`, the entry is “inactive”. For `CC1Cc2nc(SCC(=O)Nc3ccc4c(c3)OCO4)n(-c3ccc(F)cc3)c(=O)c2S1` (stereo unspecified) the value was 2.99 µM (active). On to `CCOc1ccc2c(c1)OC(c1ccc(C)cc1)(C(F)(F)F)NC2=O` (stereo unspecified), for which the Potency is 2.66 µM (active). For `c1ccc(CCc2nc3nccc(-c4ccc5c(c4)OCCCO5)n3n2)cc1` the value was “inactive”; for `CCCN(CC1CCOC1)S(=O)(=O)c1ccc(C)c(C)c1` (stereo unspecified), “inactive”.

With `Cc1cn2nc(-c3nc(C4CCCN(C(=O)c5cccc(Cl)c5)C4)no3)cc2c(=O)[nH]1` (stereo unspecified), the Potency result is “inactive”. As for `O=C(c1ccc(C(F)(F)F)cc1)N1CCc2nc(C3CC3)nc(-c3ccc(Cl)cc3)c2CC1`, the figure is 13.3 µM (active).

Take `CCOC(=O)c1c(S(=O)(=O)N2CCC(C(=O)Nc3ccc(F)cc3F)CC2)c(C)n(C)c1C`: the Potency result was “inactive”.

Turning to `CCOc1ccccc1C(=O)Nc1nc2c(s1)CC(C)CC2` (stereo unspecified), the Potency entry was “inactive”. For `CC(C)(C)C1CCc2[nH]c3ccccc3c(=O)c2C1` (stereo unspecified), the Potency is 1.88 µM (active).

For `CCn1cc(C(=O)N[C@@H](CCSC)C(=O)NC(C)(C)CO)c(=O)c2cc3c(cc21)OCO3`, the Potency is 2.99 µM (active). Consider `O=C(COc1ccc(-c2nnc3n2CCCC3)cc1)Nc1cccc(Br)c1`, for which the Potency entry was “inactive”. For `CCOc1ccccc1C1NC(=O)N(CC(=O)Nc2ccc(OC)cc2)C2=C1C(=O)OC2` (stereo unspecified) the value was “inactive”; for `COC(=O)c1cnn(-c2ccc(C(=O)Nc3cccc(C(C)=O)c3)cc2)c1N`, “inactive”; for `CCC(=O)O[C@]1(C(=O)CCl)[C@@H](C)C[C@H]2[C@@H]3C[C@H](F)C4=CC(=O)C=C[C@]4(C)[C@@]3(F)[C@@H](O)C[C@@]21C`, 10.6 µM (active). As for `Cc1c(Cl)cccc1Nc1nn2c(=O)c3ccc(C(=O)NCCc4ccccc4)cc3nc2s1`, the figure is 7.5 µM (active); as for `Cc1ccc2nc(-c3ccc(Cl)c(NC(=O)c4cccnc4)c3)oc2c1`, “inactive”; as for `O=C(Cn1cc(-c2nnnn2-c2ccc(Cl)cc2)c(=O)c2ccccc21)c1ccccc1`, “inactive”. For `CC(C)Oc1ccc2c(c1)OC(c1ccccc1)(C(F)(F)F)NC2=O` (stereo unspecified) the value was 2.66 µM (active).

For `COc1cccc(NC(=S)N2CCN(S(=O)(=O)c3ccc(F)cc3)CC2)c1`, the Potency was 2.66 µM (active). Consider `Cc1ccc2c(C)c(C(=O)N3CCCC3c3nc(C(C)C)no3)oc2c1C` (stereo unspecified), for which the Potency is 6.68 µM (active). For `C[C@H](C(=O)N1CCCC1)C1CC[C@@]2(C)Cc3sc(NC(=O)C4CC4)nc3[C@@H](C)[C@@H]2[C@H]1O` (stereo partly specified) the value was “inactive”; for `CC(C)(C)c1ccc(C(=O)N2CCC3(C2)NC(=O)N(Cc2ccc(Cl)cc2)C3=O)cc1` (stereo unspecified), “inactive”; for `CCc1noc(-c2ccn3c(CNC(=O)Cc4cccc(F)c4)nnc3c2)n1`, “inactive”. Take `CCn1cc(C(=O)N2CCN(c3ccccc3)CC2)c(=O)c2cc(S(=O)(=O)N(C)C3CCCCC3)ccc21`: the Potency entry was “inactive”. For `Cc1cc(Nc2cc(Cl)cc(Cl)c2)nc(N)n1` the value was 6.68 µM (active). For `CCCn1cc(SCC(=O)NCc2ccco2)c2ccccc21` the value was 8.41 µM (active). As for `CCC(C)c1ccc(O)c(NC(=O)c2cncc(Br)c2)c1` (stereo unspecified), the figure is 2.99 µM (active); as for `CC1=C[C@@H](CNCCN(C)C)[C@H](C(C)C)C[C@H]1Cc1nnc(C(C)(C)C)o1`, 15.3 µM (active); as for `COCc1nc2nc(-c3ccccc3)c(Nc3ccc(F)cc3)cc2n1C`, “inactive”. As for `C=CCOC(=O)C(C#N)c1nc2ccccc2nc1N1CCC(C(=O)OCC)CC1` (stereo unspecified), the Potency was 2.37 µM (active). For `COc1ccc2c(CNCc3ccccc3OC)c(C(=O)O)n(Cc3ccc(F)cc3Cl)c2c1` the value was 15 µM (active); for `COc1cccc(/C=C/C(=O)Nc2ccc3nc(N4CCN(C)CC4)cc(C)c3c2)c1OC`, 5.96 µM (active). As for `CCCc1noc(-c2ccn3c(CNC(=O)c4cccc(N(C)C)c4)nnc3c2)n1`, the entry is “inactive”; as for `Cc1nc(C)c(C(=O)NCC2CCCCC(=O)N2)s1` (stereo unspecified), “inactive”. As for `CCOC(=O)c1c(NC(=O)CSc2cn(CCNC(=O)c3cccc(C(F)(F)F)c3)c3ccccc23)sc2c1CCC2`, the entry is “inactive”; as for `CCN1CCCC(c2nc3ccc(F)cc3c(=O)[nH]2)C1` (stereo unspecified), “inactive”; as for `CN1CCCCCC(O)c2cc(C(=O)N3CCN(Cc4ccccc4)CC3)ccc21` (stereo unspecified), “inactive”. Regarding `CCOc1cccc(C2Nc3ccccc3-c3cc(C)nn32)c1O` (stereo unspecified), the Potency entry is “inactive”. As to `CN1c2cc(C(=O)Nc3ccc(S(N)(=O)=O)cc3)ccc2C(=O)N2CCCCC21` (stereo unspecified), the Potency result was “inactive”.
